Reference: PubChem BioAssay (EPA / NIEHS)
Records with an inconclusive call do not appear. Active and inactive are the calls of the source. Rule for the calls: active = hit-call score of the fitted dose curve at least 0.9, where 1 is the maximum; inconclusive = response in the unintended direction; inactive = score below 0.9.

molecular target: Cellular tumor antigen p53 (Homo sapiens) (UniProt P04637); experiment: TOX21_p53_BLA_p2_ratio: Tox21 HCT-116 p53 Agonism Beta-lactamase Assay, Ratio, Phase 2 (AID 2283592)
Outline: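 First, HCT116 reporter cells settle for 5 h at 37C. Next, DMSO compound solutions are pinned in (217-fold dilution) and left 16 h. Finally, CCF4-AM substrate is loaded 2 h at room temperature and the 460/530 nm ratio read.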

Chain of Cellular tumor antigen p53 (Homo sapiens) (P04637 whole entry, looked up): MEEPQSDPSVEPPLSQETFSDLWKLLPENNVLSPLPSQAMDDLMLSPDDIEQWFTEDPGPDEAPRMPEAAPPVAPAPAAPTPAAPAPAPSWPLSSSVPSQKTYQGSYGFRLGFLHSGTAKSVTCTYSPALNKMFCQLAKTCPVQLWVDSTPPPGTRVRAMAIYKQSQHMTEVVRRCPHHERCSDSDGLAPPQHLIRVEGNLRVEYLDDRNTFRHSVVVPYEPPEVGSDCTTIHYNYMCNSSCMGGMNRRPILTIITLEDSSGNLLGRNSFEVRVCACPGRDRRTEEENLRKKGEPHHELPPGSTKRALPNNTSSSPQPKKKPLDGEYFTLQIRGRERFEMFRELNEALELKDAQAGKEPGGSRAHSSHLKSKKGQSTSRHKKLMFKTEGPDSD

Compound	outcome	AC50
CCCCc1oc2ccc(NS(C)(=O)=O)cc2c1C(=O)c1ccc(OCCCN(CCCC)CCCC)cc1	inactive	
Cc1ccc2nc(N)[nH]c(=O)c2c1Sc1ccncc1		2.17 µM (active)
CON=C(C(=O)N[C@@H]1C(=O)N2C(C(=O)O)=C(COC(N)=O)CS[C@H]12)c1ccco1	inactive	
CC1(C)S[C@@H]2[C@H](NC(=O)Cc3ccccc3)C(=O)N2[C@H]1C(=O)O (tested in a mixture with another compound)	inactive	
O=S(=O)(O)c1ccc(O)cc1	inactive	
CNc1ccc(O)cc1	inactive	
O=[N+]([O-])c1c(Cl)cccc1-c1c[nH]cc1Cl	inactive	
CC(C)NCC1CCc2cc(CO)c([N+](=O)[O-])cc2N1 (stereo not given)	inactive	
CC(C)(C)OC(=O)N1C[C@@H](F)C[C@H]1C(=O)O	inactive	
N#CCc1cccc(C(F)(F)F)c1	inactive	
COc1cc(C(=O)OCCCN2CCCN(CCCOC(=O)c3cc(OC)c(OC)c(OC)c3)CC2)cc(OC)c1OC	inactive	
CC[C@@]1([C@@H]2O[C@@H]([C@H]3O[C@@](O)(CO)[C@H](C)C[C@@H]3C)C[C@@H]2C)CC[C@H]([C@]2(C)CC[C@]3(C[C@H](O)[C@@H](C)[C@@H]([C@@H](C)[C@@H](OC)[C@H](C)C(=O)O)O3)O2)O1 (stereo in doubt)	inactive	
CC(C)(C#N)Nc1nc(Cl)nc(NC2CC2)n1	inactive	
Oc1c(Cl)cc(Cl)c2cccnc12		7.4 µM (active)
O=C(O)CCC(=O)C(=O)O	inactive	
CCCCCCCC(=O)CC[C@@H]1[C@@H](C/C=C\CCCC(=O)OC(C)C)[C@@H](O)C[C@H]1O		43.7 µM (active)
CO[C@@H]1[C@@H](O[C@@H]2O[C@H](C)[C@@H](O[C@H]3C[C@@](C)(O)[C@@H](OC(=O)CC(C)C)[C@H](C)O3)[C@H](N(C)C)[C@H]2O)[C@@H](CC=O)C[C@@H](C)C(=O)/C=C/C2OC2C[C@@H](C)OC(=O)C[C@H]1OC(C)=O (stereo not given in full)	inactive	
O=C(NCC1CCCCN1)c1cc(OCC(F)(F)F)ccc1OCC(F)(F)F (stereo not given)	inactive	
O=C(Oc1cccc2cccnc12)c1ccccc1	inactive	
COc1cc(C=C2CCCC(=Cc3ccc(O)c(OC)c3)C2=O)ccc1O	inactive	

Compound	outcome	AC50
CCCOc1ccc(C(=O)OCCN(CC)CC)cc1N	inactive	
CC(C)(C)C(=O)O	inactive	
O=C(CCS)OCC(COC(=O)CCS)(COC(=O)CCS)COC(=O)CCS	inactive	
Cc1ccc(S(=O)(=O)NC(=O)NC2CCCCCCC2)cc1	inactive	
Cc1cccc(C)c1OCC(=O)N[C@@H](Cc1ccccc1)[C@@H](O)C[C@H](Cc1ccccc1)NC(=O)[C@H](C(C)C)N1CCCNC1=O	inactive	
CCCCCCCCCCCC[n+]1ccc2ccccc2c1		11 µM (active)
Cc1ccccn1	inactive	
Cc1cc(O)c(C(C)(C)C)cc1Sc1cc(C(C)(C)C)c(O)cc1C		37.9 µM (active)
CCCC(C(=O)OCCN(CC)CC)(c1ccccc1)c1ccccc1	inactive	
CCCCCCCCCCCCCCCCCCNC(=O)OC1CCN(C(=O)OC[C@H](COC(=O)N(Cc2cccc[n+]2CC)C(=O)c2ccccc2OC)OC)CC1	inactive	
CCCCCCCCCCCCCCC(=O)O	inactive	
CC(C)(O)c1ccccc1CC[C@@H](SCC1(CC(=O)O)CC1)c1cccc(/C=C/c2ccc3ccc(Cl)cc3n2)c1	inactive	
CO[C@@]12[C@H](COC(N)=O)C3=C(C(=O)C(C)=C(N)C3=O)N1C[C@@H]1N[C@@H]12		7.59 µM (active)
CC(C)OC(=O)OCOP(=O)(CO[C@H](C)Cn1cnc2c(N)ncnc21)OCOC(=O)OC(C)C	inactive	
CSc1ccc2c(c1)C(N1CCN(C)CC1)Cc1ccccc1S2 (stereo not given)		44.4 µM (active)
Oc1c(Br)cc(Br)c2cccnc12		5.02 µM (active)
OCCN1CCN(CC/C=C2/c3ccccc3Sc3ccc(C(F)(F)F)cc32)CC1	inactive	
CC(=O)Oc1ccc(C2(c3ccc(OC(C)=O)cc3)Oc3ccccc3NC2=O)cc1		2.17 µM (active)
O=C(O)c1ccc(-n2nc(-c3ccccc3O)nc2-c2ccccc2O)cc1	inactive	
CN1CC(=O)N/C1=N/C(=O)Nc1cccc(Cl)c1	inactive	

tested on: not listed separately; experiment: TOX21_p53_BLA_p3_viability: Viability Assessment in the Tox21 HCT-116 p53 Agonism Beta-lactamase Assay, Phase 3 (AID 2283593);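 note: cells exposed to compound for 16 h before reading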
Outline: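 HCT-116 cells (4000/well) rested 5 h at 37C, then got DMSO compounds by pin tool (217-fold dilution) for 16 h at 37C, 5% CO2. After the bla read, CellTiter-Glo was added and luminescence read at 30 min, room temperature.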

Compound	AC50	outcome
CCCCc1oc2ccc(NS(C)(=O)=O)cc2c1C(=O)c1ccc(OCCCN(CCCC)CCCC)cc1	34.6 µM (active)	
Cc1ccc2nc(N)[nH]c(=O)c2c1Sc1ccncc1	3.66 µM (active)	
CON=C(C(=O)N[C@@H]1C(=O)N2C(C(=O)O)=C(COC(N)=O)CS[C@H]12)c1ccco1		inactive
CC1(C)S[C@@H]2[C@H](NC(=O)Cc3ccccc3)C(=O)N2[C@H]1C(=O)O (tested in a mixture with another compound)		inactive
O=S(=O)(O)c1ccc(O)cc1		inactive
CNc1ccc(O)cc1	82 µM (active)	
O=[N+]([O-])c1c(Cl)cccc1-c1c[nH]cc1Cl	37.2 µM (active)	
CC(C)NCC1CCc2cc(CO)c([N+](=O)[O-])cc2N1 (stereo not given)		inactive
CC(C)(C)OC(=O)N1C[C@@H](F)C[C@H]1C(=O)O		inactive
N#CCc1cccc(C(F)(F)F)c1		inactive
COc1cc(C(=O)OCCCN2CCCN(CCCOC(=O)c3cc(OC)c(OC)c(OC)c3)CC2)cc(OC)c1OC		inactive
CC[C@@]1([C@@H]2O[C@@H]([C@H]3O[C@@](O)(CO)[C@H](C)C[C@@H]3C)C[C@@H]2C)CC[C@H]([C@]2(C)CC[C@]3(C[C@H](O)[C@@H](C)[C@@H]([C@@H](C)[C@@H](OC)[C@H](C)C(=O)O)O3)O2)O1 (stereo in doubt)		inactive
CC(C)(C#N)Nc1nc(Cl)nc(NC2CC2)n1		inactive
Oc1c(Cl)cc(Cl)c2cccnc12		inactive
O=C(O)CCC(=O)C(=O)O		inactive
CCCCCCCC(=O)CC[C@@H]1[C@@H](C/C=C\CCCC(=O)OC(C)C)[C@@H](O)C[C@H]1O	43.7 µM (active)	
CO[C@@H]1[C@@H](O[C@@H]2O[C@H](C)[C@@H](O[C@H]3C[C@@](C)(O)[C@@H](OC(=O)CC(C)C)[C@H](C)O3)[C@H](N(C)C)[C@H]2O)[C@@H](CC=O)C[C@@H](C)C(=O)/C=C/C2OC2C[C@@H](C)OC(=O)C[C@H]1OC(C)=O (stereo not given in full)		inactive
O=C(NCC1CCCCN1)c1cc(OCC(F)(F)F)ccc1OCC(F)(F)F (stereo not given)		inactive
O=C(Oc1cccc2cccnc12)c1ccccc1		inactive
COc1cc(C=C2CCCC(=Cc3ccc(O)c(OC)c3)C2=O)ccc1O	15.5 µM (active)	

Compound	AC50	outcome
CCCOc1ccc(C(=O)OCCN(CC)CC)cc1N		inactive
CC(C)(C)C(=O)O		inactive
O=C(CCS)OCC(COC(=O)CCS)(COC(=O)CCS)COC(=O)CCS		inactive
Cc1ccc(S(=O)(=O)NC(=O)NC2CCCCCCC2)cc1		inactive
Cc1cccc(C)c1OCC(=O)N[C@@H](Cc1ccccc1)[C@@H](O)C[C@H](Cc1ccccc1)NC(=O)[C@H](C(C)C)N1CCCNC1=O		inactive
CCCCCCCCCCCC[n+]1ccc2ccccc2c1	35.9 µM (active)	
Cc1ccccn1		inactive
Cc1cc(O)c(C(C)(C)C)cc1Sc1cc(C(C)(C)C)c(O)cc1C	20 µM (active)	
CCCC(C(=O)OCCN(CC)CC)(c1ccccc1)c1ccccc1		inactive
CCCCCCCCCCCCCCCCCCNC(=O)OC1CCN(C(=O)OC[C@H](COC(=O)N(Cc2cccc[n+]2CC)C(=O)c2ccccc2OC)OC)CC1		inactive
CCCCCCCCCCCCCCC(=O)O		inactive
CC(C)(O)c1ccccc1CC[C@@H](SCC1(CC(=O)O)CC1)c1cccc(/C=C/c2ccc3ccc(Cl)cc3n2)c1	19.4 µM (active)	
CO[C@@]12[C@H](COC(N)=O)C3=C(C(=O)C(C)=C(N)C3=O)N1C[C@@H]1N[C@@H]12	29.5 µM (active)	
CC(C)OC(=O)OCOP(=O)(CO[C@H](C)Cn1cnc2c(N)ncnc21)OCOC(=O)OC(C)C		inactive
CSc1ccc2c(c1)C(N1CCN(C)CC1)Cc1ccccc1S2 (stereo not given)	37.8 µM (active)	
Oc1c(Br)cc(Br)c2cccnc12		inactive
OCCN1CCN(CC/C=C2/c3ccccc3Sc3ccc(C(F)(F)F)cc32)CC1		inactive
CC(=O)Oc1ccc(C2(c3ccc(OC(C)=O)cc3)Oc3ccccc3NC2=O)cc1		inactive
O=C(O)c1ccc(-n2nc(-c3ccccc3O)nc2-c2ccccc2O)cc1		inactive
CN1CC(=O)N/C1=N/C(=O)Nc1cccc(Cl)c1		inactive
